These results are taken from PubChem BioAssay AID1851 (National Center for Advancing Translational Sciences (NCATS), 2009).

Each structure is given as a SMILES string. Screen size: about 16,000 compounds; about 4,000 (25%) were called active. About 26% were inconclusive and are not listed. These entries were drawn from the full list. A number with no mark means an inactive call. Calls come from the whole dose curve; as a rule, active = well fitted curve in the direction sought with a large enough effect; inconclusive = small, poorly fitted or top-dose-only effect, or effect the other way; inactive = no such curve, though single readings can be large or run the other way.
% is set by controls: 0 for no effect and ±100 for the full control effect.

This test deals with Cytochrome P450 2C9 (Homo sapiens) (UniProt P11712). In words: Cytochrome panel assay with activity outcomes. Particulars: recombinant CYP, pro-luciferin dealkylation, luminescence, p450-cyp2c9; series mostly up to 57.1 µM; activity, negative = inhibition: at the top concentration.
Chain of Cytochrome P450 2C9 (Homo sapiens) (P11712 whole entry, looked up): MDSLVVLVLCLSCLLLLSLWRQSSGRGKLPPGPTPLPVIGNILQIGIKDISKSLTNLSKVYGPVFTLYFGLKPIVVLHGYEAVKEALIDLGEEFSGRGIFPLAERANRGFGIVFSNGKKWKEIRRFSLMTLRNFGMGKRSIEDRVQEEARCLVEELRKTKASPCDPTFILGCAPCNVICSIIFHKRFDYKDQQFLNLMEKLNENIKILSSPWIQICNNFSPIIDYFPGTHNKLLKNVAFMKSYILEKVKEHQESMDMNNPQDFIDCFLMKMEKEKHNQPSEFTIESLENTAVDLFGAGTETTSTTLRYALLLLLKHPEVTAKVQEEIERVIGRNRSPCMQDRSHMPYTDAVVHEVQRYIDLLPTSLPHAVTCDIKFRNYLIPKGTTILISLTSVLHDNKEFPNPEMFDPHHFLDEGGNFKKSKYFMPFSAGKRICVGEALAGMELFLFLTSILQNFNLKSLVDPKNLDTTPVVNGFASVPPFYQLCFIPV
For `OCCn1cnc2c(SCc3ccccc3)ncnc21`, the “activity, negative = inhibition” value was 12.5% [at 11.4 µM].
For the compound `CCCNc1c(F)c(F)c2c(C)c3ccccc3nc2c1F`, the AC50 was 15.8 µM (active).
As to `CN(C1CCCCC1)S(=O)(=O)c1ccc(NC(=S)NC(=O)c2cccs2)cc1`, the AC50 is 0.891 µM (active).
For `Cc1c(-c2ccccc2)oc2c(C(=O)OCCN3CCCCC3)cccc2c1=O`, the AC50 result was “inactive”.
On to `CCOC(=O)c1ccc(Nc2nc(-c3cccnc3)nc3ccccc23)cc1`, for which the AC50 was 5.01 µM (active).
As to `CC(C)c1ccc(N2C(=O)CC(Sc3nc4ccccc4o3)C2=O)cc1` (stereo unspecified), the AC50 is 2.24 µM (active).
On the same count and under the same terms, in the case of `CCCC[C@@H]1C[C@H]1C(NC(=O)c1cccs1)c1ccc(-c2ccccc2)cc1` (stereo partly specified) it was 1.58 µM (active).
With `O=c1oc2ccccc2cc1-c1csc(NN=C2CCCCC2)n1`, the AC50 is 3.55 µM (active).
For the compound `CS(=O)(=O)Nc1cccc(-c2nc(NCCN3CCOCC3)c3ccccc3n2)c1`, the activity, negative = inhibition is 3.9% [at 2.29 µM].
Take `COC(=O)N1CCC2(CCCN(c3ccc(-c4ccccc4)cc3)C2)CC1`: the AC50 was 15.8 µM (active).
With `Cc1ccc(SC(C)C(=O)NCc2cccnc2)cc1` (stereo unspecified), the AC50 is 8.91 µM (active).
In the case of `Oc1ccc2ccccc2c1/C=C\c1ccc2c(Br)cc(Br)c(O)c2n1`, the AC50 was 2.51 µM (active).
With `CCN1CCN(c2nc(-c3ccccn3)nc3ccccc23)CC1`, the “activity, negative = inhibition” value was -23.3%.
For the compound `COc1ccc(-c2nc3cnc(N4CCN(C)CC4)nc3n(C3CC3)c2=O)cc1`, the “activity, negative = inhibition” value is -12.7%.
`c1ccc(CNc2ncnc3ccc(-c4cccnc4)cc23)cc1`: the activity, negative = inhibition is 8.31% [at 2.29 µM].
Consider `Cc1nc2cnc(N3CCN(C)CC3)nc2n(C)c1=O`, for which the “activity, negative = inhibition” value is 3.4%.
Regarding `Cn1cccc1C(=O)N1CCC[C@@]2(CCN(c3ccncc3)C2)C1`, the “activity, negative = inhibition” value is -3.72%.
Regarding `COc1ccc2[nH]cc(CCNc3ncncc3-c3cccc(NS(C)(=O)=O)c3)c2c1`, the AC50 was 0.398 µM (active).
For the compound `CC(C)(N=NC(C)(C)C(=N)N)C(=N)N`, the activity, negative = inhibition was 0.959% [at 11.4 µM].
In the case of `Cc1cnc(CNc2ncnc3ccc(-c4ccoc4)cc23)cn1`, the activity, negative = inhibition was 11.8% [at 2.29 µM].
Same read-out and setting: next, `O=C(O)[C@H](CCc1ccccc1)N1C(=O)c2ccccc2C1=O`: -7.78% [at 11.4 µM].
Turning to `Cc1cc(C)c2cc(CN(Cc3nnnn3Cc3ccc(F)cc3)C3CCCC3)c(=O)[nH]c2c1`, the AC50 was 7.08 µM (active).
Take `Cc1noc2ncnc(Oc3ccc4ccccc4c3)c12`: the AC50 was 25.1 µM (active).
On to `CS(=O)(=O)Nc1cccc(-c2ccc3ncnc(Nc4ccc(F)cc4)c3c2)c1`, for which the “activity, negative = inhibition” value is -7.12% [at 2.29 µM].
On to `COC(=O)/C(=C\C(=O)c1ccccc1)Nc1cccc(C(F)(F)F)c1`, for which the AC50 was 15.8 µM (active).
On the same count and under the same terms, next, `COC(=O)[C@@]1(Cc2ccccc2)[C@H]2c3cc(C(=O)N4CCCC4)n(Cc4ccsc4Br)c3C[C@H]2CN1C(=O)c1ccccc1`: 2 µM (active).
As to `O=C(CC1CCCC1)Nc1ccc2c(c1)CCC2`, the “activity, negative = inhibition” value is -31%.
Still for that read-out and setting: in the case of `CC(Oc1ccc(O)cc1)(P(=O)(O)O)P(=O)(O)O` it was -4.37%.
Regarding `CC(=O)OC[C@@H]1O[C@@H](O/N=C2/C[C@@H](O)[C@@H](O)[C@@H]3[C@@H]4C(=O)N(C5CCCCC5)C(=O)[C@H]4CC[C@H]23)[C@H](OC(C)=O)[C@H](OC(C)=O)[C@@H]1OC(C)=O`, the activity, negative = inhibition is 9.42% [at 11.4 µM].
Same read-out and setting: in the case of `Nc1nc(N)c2[nH]cnc2n1` (tested in a mixture with another compound) it was -4.44% [at 11.4 µM].
As for `COC(=O)C1CCC(C)(C(=O)Nc2ccccc2)C1(C)C` (stereo unspecified), the half-maximal activity concentration (AC50) was 7.94 µM (active).
Regarding `COc1cccc(-c2nc(N(C)Cc3ccco3)c3ccccc3n2)c1`, the activity, negative = inhibition was -10.2% [at 2.29 µM].
Same read-out and setting: in the case of `N/N=C1/CC(=O)NC(=O)N1` it was 28.1% [at 11.4 µM]; in that of `CS(=O)(=O)N1CCC[C@@]2(CCN(C(=O)Nc3cccc(C#N)c3)C2)C1`, 5.75%.
Regarding `Cn1cc(-c2nc3cnc(N4CCNCC4)nc3n(C)c2=O)c2ccccc21`, the AC50 was 7.94 µM (active).
As for `Cc1cc(CNC(=O)[C@H]2C[C@@H]2[C@H](NP(=O)(c2ccccc2)c2ccccc2)c2ccccc2)nn1C`, the “activity, negative = inhibition” value is -22.9%.
Take `CN=C(N)/N=C(\N)Nc1cc2ccccc2c2ccccc12`: the activity, negative = inhibition was -14.6% [at 11.4 µM].
`COc1cc(C(=O)N2CCN(C(=O)c3ccccc3)CC2)cc(OC)c1OC`: the “activity, negative = inhibition” value is -11%.
Same read-out and setting: in the case of `CCN1C(=O)C=CC1=O` it was -9.22%.
Consider `Cc1cccc(CNc2ccnc(-c3ccoc3)n2)c1`, for which the activity, negative = inhibition was -14.6% [at 2.29 µM].
The same measure, in the same setting: next, `COCCNc1nc(-c2ccc(C(=O)N(C)C)cc2)nc2ccccc12`: -2.68% [at 2.29 µM].

For orientation: AC50 means the concentration at which the activity in the assay is half-maximal.
